Data reported in PubChem BioAssay AID1531 (NMMLSC, 2009).
Out of some 290,000 compounds screened, about 3,300 (1.1%) were called active. The full list was thinned out, with actives kept by preference. Values without a mark were called inactive. Rule as the data show it: active = binding response below about 67% or above about 130%; inconclusive = no clear call, values can overlap the other calls; inactive = in between.

Biological target: Mitogen-activated protein kinase kinase kinase 2 (Homo sapiens) (UniProt Q9Y2U5)
Experiment: modulators of MEK5 binding to wildtype MEKK2, primary screen, biochemical, multiplex bead flow cytometry, Alexa488-MEK5 (AID 1531)
Conditions: Alexa488-MEK5 binding to MEKK2 WT, at 10 µM, actives lie on both sides

| Structure (SMILES) | binding response (% of control) |
| --- | --- |
| C#CCOCCOCCOCCNc1nc(N2CCN(C(=O)C([C@@H](C)CC)n3cc(C(N)COC(=O)C(F)(F)F)nn3)CC2)nc(N2CCN(C(=O)[C@H](CCCCN)n3cc(C(N)CC(C)C)nn3)CC2)n1 (stereo partly drawn) | 241% (active) |
| COc1ccc(CCn2c(NCCCN3CCOCC3)nc3c2c(=O)[nH]c(=O)n3C)cc1 | 103% |
| COc1ccc(-c2noc(CNC(=O)C(C)Oc3ccccc3)n2)cc1 (stereo not drawn) | 98% |
| CCOc1ccccc1C1CC(c2cccc(NS(C)(=O)=O)c2)=NN1C(=O)c1ccccc1 (stereo not drawn) | 100% |
| COc1ccc(C2=NN(C(=O)c3ccccc3C(=O)O)C(c3ccccc3O)C2)cc1 (stereo not drawn) | 100% |
| Cc1ccc(SCC(=O)NNC(=O)c2ccc(S(C)(=O)=O)cc2)cc1 | 102% |
| COC(=O)c1[nH]c2ccc(Br)cc2c1NC(=O)Oc1ccccc1 | 103% |
| CC(=O)Nc1ccc(C(=O)Nc2nc(-c3cc(C)n(Cc4ccccc4)c3C)cs2)cc1 | 107% |
| CN(Cc1ccccc1)C(=O)COc1ccccc1 | 106% |
| Cn1c(C(=O)NCCCN2CCN(c3cccc(Cl)c3)CC2)cc2c(=O)n(C)c3ccccc3c21 | 173% (active) |
| Cc1cn(COC/C=C/c2ccccc2)c(=O)[nH]c1=O | -7% [inhibitor] (active) |
| CCOC(=O)Cc1csc(NC(=O)CSc2nc(C)cc(=O)[nH]2)n1 | 61% [inhibitor] (active) |
| Cc1ccc(OCc2nc3ccccc3n2C)cc1 | 103% |
| Cc1ccc(-c2nc(-c3ccncc3)no2)c(C)c1 | 104% |
| CC(NS(=O)(=O)c1ccc(Br)cc1)C(=O)NCC1CCCO1 (stereo not drawn) | 100% |
| Cc1ccc(NS(=O)(=O)c2cc3c(cc2C)NC(=O)CO3)cc1 | 98% |
| Cc1ccc(NC(=S)N(CCCN2CCCC2)Cc2cccn2Cc2ccc(Cl)cc2)cc1 | 181% (active) |
| O=C(Nc1ccccc1[N+](=O)[O-])C1C(c2ccccc2)=C1c1ccccc1 | 97% |
| Cc1cc(C)cc(C(=O)NCCN2CCOCC2)c1 | 109% |
| O=C(O)c1cc(S(=O)(=O)N(Cc2ccccc2)c2cccc(C(F)(F)F)c2)ccc1Cl | 108% |
| C#CCOCCOCCOCCNc1nc(N2CCN(C(=O)[C@H](CCCCN)n3cc([C@@H](N)C(C)CC)nn3)CC2)nc(N2CCN(C(=O)[C@H](Cc3ccc(O)cc3)n3cc([C@@H](N)C(C)CC)nn3)CC2)n1 (stereo partly drawn) | 211% (active) |
| CCc1ccc(N(CC(=O)Nc2sc3c(c2C(=O)OC)CCCC3)S(C)(=O)=O)cc1 | 93% |
| O=C1c2ccccc2S(=O)(=O)c2cc(N3CCN(c4ccccn4)CC3)ccc21 | 97% |
| CCCCc1nnc(NC(=O)CSc2nc(C)cc(=O)[nH]2)s1 | 99% |

| Structure (SMILES) | binding response (% of control) |
| --- | --- |
| COc1ccc(-c2ccc(CNCCCN3CCOCC3)o2)cc1Cl | 106% |
| CC(=O)N[C@H]1[C@H]([C@H](O)[C@H](O)CO)OC(C(=O)O)=C[C@@H]1O | 106% |
| COc1ccc(OCCCCN2CCC(C)CC2)cc1 | 106% |
| CCc1cccc(CC)c1NC(=S)NCc1ccc2[nH]c(C)cc2c1 | 102% |
| COc1cccc(CC2(CO)CCN(Cc3cnc(-c4cccc(C)c4)nc3)CC2)c1 | 98% |
| CCn1c(SCC(=O)NC2CC2)nnc1-c1ccccc1OC | 100% |
| COc1ccc(S(=O)(=O)N2CCOCC2)cc1C(=O)NC1CCCCC1 | 104% |
| CCC(C)OC(=O)C(C)Oc1ccc(-c2ccccc2)cc1 (stereo not drawn) | 2% [inhibitor] (active) |
| CC(C)(C)NC(=O)c1ccc(Cn2cc(C(F)(F)F)ccc2=O)cc1 | 101% |
| COc1ccc(CNC(=O)C(C)NCc2ccccc2Cl)cc1 (stereo not drawn) | 103% |
| COc1cccc(NC(=O)N2C3CCCC2CC(NC(C)=O)C3)c1 (stereo not drawn) | 109% |
| CCOc1ccc(C)cc1S(=O)(=O)NC1CCCCCC1 | 106% |
| NS(=O)(=O)c1ccc(-c2ccc(/C=C3\SC(=O)NC3=O)o2)cc1 | 102% |
| COc1ccc(C(C)NC(=S)NC2CCCCC2)cc1OC (stereo not drawn) | 101% |
| CC(C)(C)n1nnnc1C(c1ccccc1F)N1CCN(C(=O)c2ccco2)CC1 (stereo not drawn) | 99% |
| CC1CCC2CCCCC2N1C(=O)c1cc([N+](=O)[O-])cc([N+](=O)[O-])c1 (stereo not drawn) | 97% |
| COc1ccc(-c2nc3c(s2)CCc2onc(-c4ccc(Br)cc4)c2-3)cc1 | 95% |
| Cc1c(-c2ccccc2)cn2c1-c1ccc(C)n1CC2 | 55% [inhibitor] (active) |
| CN1CCN(CCCNC(=O)c2ccc(/C=C3\Oc4ccccc4N(Cc4ccc(Cl)cc4)C3=O)cc2)CC1 | 171% (active) |
| COc1ccc(SC[C@H](Cc2ccccc2)N2CCN(CCc3ccccc3)CCC2=O)cc1 | 158% (active) |
| CCC1CCCCN1CCCNC(=O)c1cc2c(Cl)nc3ccccc3c2s1 (stereo not drawn) | 173% (active) |
| COc1ccc(C=C(C#N)C#N)c(CSc2ccccn2)c1 | 103% |
| CCN(C(=O)COc1ccc(C(=O)c2ccccc2)cc1)c1ccccc1 | 101% |
| COCCNC(=S)Nc1cc(S(=O)(=O)N2CCOCC2)ccc1N1CCCCC1 | 103% |

| Structure (SMILES) | binding response (% of control) |
| --- | --- |
| CN1CCN(Cc2nc3cc(NC(=O)COc4ccc([N+](=O)[O-])cc4)ccc3n2C)CC1 | 109% |
| COCOc1cc(O)c(C(=O)/C=C/c2ccc(OCOC)c(OCOC)c2)c(OCOC)c1 | 111% |
| N#C[C@]1(S(=O)(=O)c2ccccc2)C[C@@H]2ON=C(c3cccc(Br)c3)[C@@H]2C1 | 91% |
| CC(=O)Nc1ccc(Nc2ncnc3c2nnn3Cc2ccccc2Cl)cc1 | 107% |
| COc1ccc(OC)c(S(=O)(=O)N2CCCC(C(=O)NCCc3ccccc3)C2)c1 (stereo not drawn) | 100% |
| O=C(CSc1nc2nccnc2c(=O)n1Cc1cccs1)Nc1ccccc1F | 90% |
| COCCNc1cc(-c2ccccc2)nc2cc(-c3cccc(F)c3)nn12 | 118% |
| COc1ccc(NC(=O)CCC(=O)Nc2cc(OC)c(NC(=O)c3ccco3)cc2OC)c(OC)c1 | 96% |
| O=C(NCCN1CCOCC1)c1ccc(/C=C2\Sc3ccccc3N(Cc3ccc(F)cc3)C2=O)cc1 | 128% |
| CC(C)(C)Oc1ccccc1Nc1nc(NCCO)nc(N2CCCC2)n1 | 103% |
| CC(=O)NCCC(=O)Nc1nc(-c2ccc3c(c2)OCCO3)cs1 | 109% |
| CCc1ccc(NC(=O)Cn2nnc(C(=O)NCc3ccc(OC)cc3)c2N)cc1 | 104% |
| COc1cc(-c2nc(-c3ccncc3)no2)cc(OC)c1OC | -3% [inhibitor] (active) |
| CCn1c(SCc2ccccc2)nc2cc(OC)c(OC)cc2c1=O | 105% |
| COc1cccc(CN(C)CC(O)COC(c2ccccc2)c2ccccc2C)c1 (stereo not drawn) | 150% (active) |
| CCc1nnc(NC(=O)CCN(c2ccc(C)cc2)S(=O)(=O)c2ccccc2)s1 | 108% |
| Nc1cc(N)nc(SCc2cccc(F)c2)n1 | 104% |
| CC(C)(c1ccccc1)c1ccc(OCCN)cc1 | 117% |
| S=C(Nc1cccnc1)Nc1ccccn1 | 99% |
| COc1ccc(N2CCN(C(=S)Nc3ccc(S(N)(=O)=O)cc3)CC2)cc1 | -9% (active) |
| COc1ccc(N2CCN(C(=O)[C@@H](NC(=O)c3cc(OC)cc(OC)c3)C(C)C)CC2)cc1 | 108% |
| COc1ccc(C#Cc2c(-c3ccc(OC)cc3)oc3ccc(-c4ccc5c(c4)OCO5)cc23)cc1 | 96% |
| O=C(NCCc1ccc(Cl)cc1)C1CC(=O)N(C2CCCCC2)C1 (stereo not drawn) | 98% |
| CC(C)CNS(=O)(=O)c1ccc(C(=O)Nc2ccc3c(c2)OCO3)cc1 | 103% |

| Structure (SMILES) | binding response (% of control) |
| --- | --- |
| O=C(O)CSc1nnc(-c2ccc3c(c2)OCO3)n1-c1ccccc1 | 102% |
| CCn1ccnc1CN(C)C(=O)c1ccc2nc(Cc3ccc(OC)cc3)oc2c1 | 103% |
| COc1cc(NC(=O)NCC2CCN(Cc3ccc(C)cc3)CC2)cc(OC)c1OC | 113% |
| CCN(CC)CCOc1ccc2c(c1)C(=NNC(=O)c1ccccn1)c1cc(OCCN(CC)CC)ccc1-2 | 191% (active) |
| COc1ccc2c(c1)c(C(=O)N/N=C/c1cccs1)c(C)n2C | 99% |
| O=C(N/N=C\c1cc2c(cc1Cl)OCO2)c1ccc(Br)s1 | 103% |
| COc1ccccc1NC(=S)N1CCN(c2ccc(F)cc2)CC1 | 16% [inhibitor] (active) |
| Cn1c(SCC(=O)N2CCCC2)nnc1-c1ccc2c(c1)OCO2 | 105% |
| COc1ccccc1C1=CC(=O)CCC1 | 98% |
| Cc1cccc(N2CCN(C(=O)COCc3cc(-c4ccc5c(c4)OCO5)on3)CC2)c1C | 100% |
| O=C(O)CC/C(=C\c1cc2c(cc1Br)OCO2)c1nc2ccccc2s1 | 95% |
| COc1ccc(C2CC(c3cccs3)=NN2C(=O)CCC(=O)O)cc1OC (stereo not drawn) | 108% |
| CC(=O)Oc1ccc(-c2nc3c(C)cccc3c(=O)o2)cc1 | 106% |
| CC(=O)Nc1ccc(S(=O)(=O)Nc2nccc(/C=C/c3ccccc3F)n2)cc1 | -6% (active) |
| Cc1ccc(S(=O)(=O)NC2CCCCCC2)cc1C(N)=O | 99% |
| Cc1ccc(C2CC(c3cccc(NS(C)(=O)=O)c3)=NN2S(C)(=O)=O)cc1 (stereo not drawn) | 20% (active) |
| CCCC[C@@H]1CN=C(N)N1CCc1cccc(F)c1 | 107% |
| O=C(Nc1nc2ccc([N+](=O)[O-])cc2s1)c1ccc(S(=O)(=O)N2CCCc3ccccc32)cc1 | 91% |
| Cc1ccc2c(c1)C1CN(C)CCC1N2C(=S)Nc1ccc(OC(F)F)cc1 (stereo not drawn) | 118% |
| CCN1CCN(CCNC(=O)c2ccc(/C=C3/Sc4ccccc4N(Cc4cccc(C)c4)C3=O)cc2)CC1 | 220% (active) |
| C[C@H]1CC[C@]2(O[C@@H](CCO)C[C@@H](O)[C@@H]2O)O1 | 97% |
